An excerpt weighted towards active compounds, which were near 4.1% of everything screened.
Anthrax LF inh2: anthrax lethal factor protease inhibition; multiplex microsphere protease cleavage assay, LF; AID 588501; inhibition, % at 10 µM; 360,000 compounds, 0.12% hits; also: plate controls were buffer without enzyme for full effect and enzyme alone for no effect
BoNT-A LC inh2: inhibitors of Botulinum neurotoxin A light chain protease. multiplex microsphere protease substrate cleavage, flow cytometry. inhibition, % at 10 µM. 360,000 compounds, 0.17% hits. AID 588499; also: plate controls were buffer without enzyme for full effect and enzyme alone for no effect
Autofluor counter: compound fluorescence in toxin protease inhibitor counterscreen. compound autofluorescence counterscreen, microsphere flow cytometry; stronger effect = higher value. 360,000 compounds, 3.1% hits. fluorescence intensity (concentration not given with the values); in the data active = fluorescence intensity above about 16000; inconclusive = no clear call, values can overlap the other calls
MazF activator: increases E. coli MazEF RNase cleavage of RNA; 350,000 compounds, 0.32% hits; activation, % at 20 µM; FAM/BHQ RNA-DNA oligo cleavage fluorescence, 5 h; in the data active = activation above about 50%
Target sequence (P0AE70 whole entry, looked up): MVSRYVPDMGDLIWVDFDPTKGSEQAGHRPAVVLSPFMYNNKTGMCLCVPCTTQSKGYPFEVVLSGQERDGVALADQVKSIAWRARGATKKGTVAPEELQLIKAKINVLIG
DUSP3 inh: inhibitors of human VHR1 phosphatase (DUSP3). P51452. recombinant VHR phosphatase, pNPP absorbance. inhibition, % at 13.3 µM. 290,000 compounds, 0.52% hits; in the data active = inhibition above about 50%
Target sequence (P51452 whole entry, looked up): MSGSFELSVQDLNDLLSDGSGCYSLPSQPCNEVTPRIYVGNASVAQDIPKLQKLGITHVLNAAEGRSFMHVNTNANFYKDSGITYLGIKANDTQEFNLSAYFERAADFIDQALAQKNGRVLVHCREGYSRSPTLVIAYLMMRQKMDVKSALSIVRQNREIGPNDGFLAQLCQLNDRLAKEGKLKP
BoNT-F LC inh: inhibitors of Botulinum neurotoxin F light chain protease; 360,000 compounds, 0.22% hits; Multiplex microsphere protease cleavage assay, flow cytometry; inhibition, % at 10 µM; AID 588497; in the data active = inhibition above about 35%, passing the limit was not always enough; inconclusive = no clear call, values can overlap the other calls; also: plate controls were buffer without enzyme for full effect and enzyme alone for no effect
* hit, by the source's call; ? = inconclusive; · = no result given; + = active, no number; ! = not confirmed by another sample. Rule as the data show it, unless noted: active = inhibition above about 30%; inconclusive = no clear call, values can overlap the other calls; inactive = below that.

SMILES	Anthrax LF inh2	BoNT-A LC inh2	Autofluor counter	MazF activator	DUSP3 inh	BoNT-F LC inh
CCCn1c(SC(C)C(=O)NC2CCCC(C)C2C)n[nH]c1=O (configuration not stated)	0	0	3141	-1	·	4
O=C(OC1CCCCC1=O)c1cccc(S(=O)(=O)N2CCOCC2)c1 (configuration not stated)	-3	-3	7319	3	·	-6
Cc1ccccc1Cn1ccc(NC(=O)c2cc3nc(-c4ccco4)cc(C(F)(F)F)n3n2)n1	0	0	2854	8	10	-3
O=C(NCCS(=O)(=O)N1CCC2(CC1)OCCO2)c1ccccc1	0	4	?	3	·	?
Cc1cc(/C=C(\C#N)C(=O)Nc2ccc(F)cc2)c(C)n1-c1ccc(N2CCOCC2)c([N+](=O)[O-])c1	-6	0	22759*	4	21	0
CCOC(=O)C1CCCN(CCC(=O)Nc2c(C(=O)OC)[nH]c3cc(OC)ccc23)C1 (configuration not stated)	-2	?	19014*	1	17	6
COCCN(C(=O)c1csnn1)C(C(=O)NC1CCCCC1)c1sccc1C (configuration not stated)	2	0	23376*	8	-8	-2
COCCCN1C(=O)C(CC(=O)NCC2CCCCC2)CC(C(=O)N(C(C)C)C(C)C)=C1C (configuration not stated)	-5	0	5444	·	·	-11
COc1ccc(NC(=O)c2ccccc2SC)c(OC)c1	-5	0	3872	5	9	-2
CN(c1ccccc1)S(=O)(=O)c1cccc(NC(=O)CN2CCCc3ccccc32)c1	-10	0	20032*	-5	9	-8
COc1ccc(C(NC(=O)C2CCN(C/C=C/c3ccc(OC(C)=O)c(OC)c3)CC2)c2ccccn2)cc1 (configuration not stated)	2	0	4050	·	·	-8
COc1cccc(C(=O)Nc2nnc(Cc3ccc(OC)c(OC)c3)s2)c1	-7	-1	6392	3	-7	-5
CC1NC(=O)c2cccnc2-n2c1nc1cc(F)ccc1c2=O (configuration not stated)	-8	-1	3840	6	·	-12
CC(C)[C@H]1COCCS(=O)(=O)N1Cc1ccccc1-c1ccc(F)cc1	-8	0	3654	3	·	0
CCOC(=O)Cc1csc(NC(=O)c2ccoc2C)n1	-1	-2	23823*	-19	-8	-1
CC(C)C[C@H]1CN([C@@H](CC(C)C)CN2CCCC2CN2C(=S)NC[C@@H]2Cc2ccccc2)C(=S)N1CC1CCCCC1 (some centres not stated)	-6	0	6274	·	·	-1
Cc1cc(C)c2c(C)nn(-c3ccccc3)c2n1	-7	-2	3126	-2	3	-35
CCN(CC)C(=O)c1cc2cc(Br)ccc2oc1=O	-9	?	22173*	5	5	3
NC(=O)C1CCN(C(c2ccccc2)c2nnnn2C2CCCC2)CC1 (configuration not stated)	3	1	3152	5	12	13
Cc1nc(C)n(C(C)CNC(=O)c2ccco2)n1 (configuration not stated)	5	-4	3328	-10	11	?
COc1ccc(N2C(=O)CC(N3CCN(c4ccc(S(C)(=O)=O)cc4)CC3)C2=O)cc1 (configuration not stated)	-1	2	18815*	4	-4	-1
Cc1ccc(S(=O)(=O)NC2=C(N3CCN(c4ccccc4F)CC3)C(=O)c3ccccc3C2=O)cc1	-9	0	3323	19	34	-6
CC1(C(=O)Nc2cccc3cccnc23)CCN1Cc1cccc2c1OCO2 (configuration not stated)	-3	0	3045	·	·	2
C[C@H](NC(=O)c1ccco1)C(=O)NCc1cccs1	?	?	5067	1	·	?
COc1ccc(OC)c(-c2csc(NC(=O)COC(=O)c3ccc(NC(=O)CC#N)cc3)n2)c1	-2	3	5981	-7	·	0
SMILES	Anthrax LF inh2	BoNT-A LC inh2	Autofluor counter	MazF activator	DUSP3 inh	BoNT-F LC inh
COC(=O)C(NC(=O)C(C)Oc1ccccc1)C(C)C (configuration not stated)	-6	?	20348*	2	-2	0
Cc1cc(C)c(OCC(=O)OC(C)C(=O)NC2CC2)c(C)c1 (configuration not stated)	-1	0	5790	4	-4	-2
CC(CN1CCCCC1)OC(=O)COc1ccc(Br)cc1 (configuration not stated)	13	3	4370	5	18	?
Cc1ccc(NC(=O)NC2CCCCC2)cc1Cl	1	5	21618*	6	2	4
COC(=O)c1ccc(COC(=O)C2CCN(S(=O)(=O)c3ccccc3C(=O)OC)CC2)cc1	-1	-7	?	-5	·	?
COc1ccccc1Nc1nnc(C)c(=O)[nH]1	-1	-1	16456*	0	18	-2
CCC1CCCCN1C/C=C/c1ccccc1[N+](=O)[O-] (configuration not stated)	2	7	20733*	-7	18	8
Cc1nc2ccc(NC(=O)c3ccc(N4C(=O)CCC4=O)cc3)cc2s1	-2	0	4535	6	9	3
CN1CCN(S(=O)(=O)c2ccc(Cl)c(C(F)(F)F)c2)CC1	4	0	3630	9	·	4
CN(C(=O)c1ccc2c(=O)n3c(nc2c1)CCCCC3)c1ccccc1	-7	0	2429	0	53*	6
CCOc1cccc(-c2nnc3sc(-c4cccs4)nn23)c1	1	-2	17165*	9	23	0
CCOc1cccc(-c2nn3c(-c4ccco4)nnc3s2)c1	0	0	23209*	10	0	2
Cc1ccc2nc(C)/c(=N\O)c(C)nc2c1	-1	-2	16928*	4	19	-5
Cc1ccc(C(=O)O/N=C2\CC3CCC2(C)C3(C)C)cc1 (configuration not stated)	-3	?	21254*	-1	3	1
COc1ccc(OCC(=O)N/N=C2\CCCc3ccccc32)cc1	2	-1	2470	-5	26	-19
CSCCC(NC(=O)c1ccccc1Br)C(=O)NNC(=O)c1cc(C)oc1C (configuration not stated)	-2	0	4150	-1	·	-4
CC(=O)NC(Cc1cc(C)ccc1C)C(=O)N1CCN(C(=O)Nc2ccc(C(C)=O)cc2)CC1 (configuration not stated)	-4	?	17945*	-6	-31	-6
O=C(Nc1ccccc1)NC1(C(=O)NCc2ccc3c(c2)OCO3)CCCCC1	-1	1	22677*	-3	-6	2
CCCCc1ccc(NC(=S)N2CCCC(C)C2)cc1 (configuration not stated)	-3	0	4706	2	17	-6
COc1ccc2ccccc2c1CN1CCCC(CO)C1 (configuration not stated)	-14	?	22577*	9	10	-4
COc1ccc(-c2nnc(SCC(=O)/C(C#N)=C(\C)N)o2)cc1	0	?	24309*	24	20	-2
CSc1ccccc1NC(=O)CN(c1cccc(C)c1)S(C)(=O)=O	1	-4	23782*	-7	-1	-6
O=C(COC(=O)c1n[nH]c2ccccc12)NC(=O)NC12CC3CC(CC(C3)C1)C2	-2	?	19573*	-13	12	2
CCOC(=O)C1=CN(Cc2cccc(F)c2)S(=O)(=O)N(C)C1c1ccc2ccccc2c1 (configuration not stated)	-1	0	3430	50*	·	-5
